Assay results as given in PubChem BioAssay (Tox21).
Results filed as inconclusive are left out. Calls of active or inactive are those of the source. Calls follow the shape of the full dose curve.

assay: p53 small molecule agonists, cell-based qHTS assay with human liver microsomes: qHTS cell viability counter screen (AID 1963579); details: p53RE-bla HCT-116 viability, ATP luminescence, 16 h, HLM; series mostly up to 66 µM; activity change, negative = cytotoxicity: at the top concentration; also: nearly all actives have a fitted effect of over 45% in size
Excerpt: National Center for Advancing Translational Sciences [NCATS]
Division of Preclinical Innovation [DPI]
U.S. Environmental Protection Agency [EPA]
National Institutes of Environmental Health Sciences [NIEHS]
National Toxicology Program [NTP]
U.S. Food and Drug Administration [FDA]
p53, a tumor suppressor protein, is activated following cellular insult, including DNA damage and other cellular stresses. The activation of p53 regulates cell fate by inducing DNA repair, cell cycle arrest, apoptosis, or cellular senescence. The activation of p53, therefore, is a good indicator of DNA damage and other cellular stresses. […] The activation of the reporter gene under culture conditions can be detected by fluorescence intensity. This cell line was used to screen the Tox21 10K compound library in the condition of presence of human liver microsomes and to identify agonists that activate the p53 signaling pathway after in vitro metabolic activation (Ooka et al., Archive of Toxicology 96:1975-1987, 2022).
Tox21 Assay Protocol Summary:
The p53RE-bla cells were dispensed at 4,000cells/3ul/well in 1536-well black-clear bottom plates. After the assay plates were incubated at 37 C, 5% CO2 incubator for 5 hours, 23 nL of compounds dissolved in DMSO, positive controls or DMSO only was transferred to the assay plate. Following compound addition, 3 uL of human liver microsomes (XenoTech, Kansas City, KS) at final concentration of 0.5 mg/mL and 1uL of B-Nicotinamide adenine dinucleotide 2'-phosphate (NADPH) at final concentration of 0.5 mg/mL were transferred to the assay plate. The plates were incubated at 37 C for 16 hours. 1 uL of LiveBLAzer detection mixture was added to each well and the plates were incubated at room temperature in the dark for 2 h. Fluorescence intensity at 460 and 530 nm emission and 405 nm excitation were measured by an Envision plate reader. For cell viability readout that measures cytotoxicity, 4 ul/well of CellTiter-Glo reagent was added into the assay plates using a Flying Reagent Dispenser. After 30 min incubation at room temperature, the luminescence intensity in the plates was measured using a ViewLux plate reader.
% is scaled to controls: 0 for no effect and ±100 for the full control effect; potency is read from the fitted curve at half-maximal effect.

SMILES | activity change, negative = cytotoxicity | Potency
CO[Si](CCCNc1ccccc1)(OC)OC | 5.35% (inactive) | 
Nc1ccc(F)c([N+](=O)[O-])c1 | 2.73% (inactive) | 
CCCCOc1ccc(OCCCN2CCOCC2)cc1 | -7.71% [at 30.3 µM] (inactive) | 
CC(=O)C1CCCCC1=O (stereo not given) | -1.02% (inactive) | 
CCCCCCCCCCCCCC[n+]1ccccc1 |  | 32.4 µM (active)
Cc1cc(C(C)(C)C)c(O)c(C)c1Cn1c(=O)n(Cc2c(C)cc(C(C)(C)C)c(O)c2C)c(=O)n(Cc2c(C)cc(C(C)(C)C)c(O)c2C)c1=O | -4.2% (inactive) | 
CCNC(=O)N1CCN(CCCC(c2ccc(F)cc2)c2ccc(F)cc2)CC1 | 29% [at 30.3 µM] (inactive) | 
NC[C@H]1O[C@H](O[C@H]2[C@H](O[C@@H]3O[C@H](CO)[C@@H](O)[C@H]3O)C(O)[C@H](N)C[C@@H]2N)[C@H](N)[C@@H](O)[C@@H]1O (stereo not given in full) | 26.1% [at 5.99 µM] (inactive) | 
O=C(C(Cl)Cl)N1CCOC12CCCCC2 | -0.197% (inactive) | 
CC(C)(C)c1cccc(O)c1 | 5.16% (inactive) | 
CCCCCCCCCCCCOC(=O)c1ccc(O)cc1 | -18.3% (inactive) | 
CC[C@@H](CO)NCCN[C@@H](CC)CO | 23.4% [at 30.3 µM] (inactive) | 
CN(C(=O)CCCOc1ccc2[nH]c(=O)ccc2c1)C1CCCCC1 | 18.2% [at 30.3 µM] (inactive) | 
N#CSCC(=O)O | -2.98% [at 30.3 µM] (inactive) | 
C#C[C@]1(OC(C)=O)CC[C@H]2[C@@H]3CCC4=C[C@@H](OC(C)=O)CC[C@@H]4[C@H]3CC[C@@]21C | -5.09% [at 30.3 µM] (inactive) | 
C=C(C)C(=O)OCCN(CC)CC | -0.511% (inactive) | 
C[C@H]1O[C@@H](n2cc(F)c(=O)[nH]c2=O)[C@H](O)[C@@H]1O | -3.36% [at 30.3 µM] (inactive) | 
C=CCOc1nc(OCC=C)nc(OCC=C)n1 | -0.17% (inactive) | 
Cc1ccc(C(=O)c2ccccc2)cc1 | -12.9% (inactive) | 
Cn1c(N)c(N=O)c(=O)n(C)c1=O | 0.639% (inactive) | 

SMILES | activity change, negative = cytotoxicity | Potency
Fc1ccc([C@@H]2CCNC[C@H]2COc2ccc3c(c2)OCO3)cc1 | 14.8% [at 30.3 µM] (inactive) | 
CC(C)(C)NCCNC(C)(C)C | 3.66% (inactive) | 
CCCCCc1ccco1 | -8.19% [at 30.3 µM] (inactive) | 
O=C(NCCc1c[nH]c2ccccc12)c1cccnc1 | 19.6% [at 30.3 µM] (inactive) | 
C[C@@H](CN1CC(=O)NC(=O)C1)N1CC(=O)NC(=O)C1 | -1.46% [at 30.3 µM] (inactive) | 
Nc1ccc(S(=O)(=O)O)c(N)c1 | 3.2% (inactive) | 
CC(=O)SC[C@@H](Cc1ccccc1)C(=O)NCC(=O)OCc1ccccc1 | -15% [at 30.3 µM] (inactive) | 
CCCCCCCCOS(=O)(=O)O | 0.395% (inactive) | 
Clc1nc(C(Cl)(Cl)Cl)c(Cl)c(Cl)c1Cl | -17.6% (inactive) | 
C=COC(=O)C(C)(CC)CCC(C)C (stereo not given) | 5.84% (inactive) | 
CCCOC(=O)c1ccc(C(=O)OCCC)nc1 | 7.43% (inactive) | 
O=C(OCCCCCCOC(=O)c1ccccc1)c1ccccc1 | 4.41% (inactive) | 
CCc1cccc(CC)c1 | 0.131% (inactive) | 
NC(=O)Nc1ccc(Cl)c(Cl)c1 | -10.4% (inactive) | 
CCCCNc1c(C(=O)OCC)c(C)nc2c1cnn2CC | -5.21% [at 30.3 µM] (inactive) | 
CC(CCl)OC(C)CCl (stereo not given) | 4.96% (inactive) | 
CN1C(=O)c2ccc([N+](=O)[O-])cc2C1=O | 3.32% (inactive) | 
CC(C)=CC1CC(C)CCO1 (stereo not given) | 10.2% (inactive) | 
CCCCCCCCCOC(C)=O | 2.36% (inactive) | 
CC(C)(C)NCC(O)COc1cccc2c1CCC(=O)N2 (stereo not given) | -0.0642% [at 30.3 µM] (inactive) | 
